Assay outcomes from PubChem BioAssay.
GC-B act = GC-B (human) receptor activation. P20594. HEK293-GC-B cells, CNP EC30, cGMP TR-FRET; 0% at EC30 CNP, 100% saturating CNP. activation, % at 10 µM. 0.11% of 370,000 active. AID 1920062;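 active means activation at 10 µM reaching about 35% in either raw or pattern-adjusted values, limit read from the data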
GC-A act = GC-A (human) enzyme activation; P16066; HEK293 GC-A cells, cGMP TR-FRET, EC30 ANP; 0% at EC30 ANP, 100% saturating ANP; activation, % at 10 µM; 0.14% of 370,000 active; AID 1671463; in the data active means activation above about 40%
MsrA inh = bovine MsrA inhibition. purified bovine MsrA, absorbance read-out. inhibition, % at 15.5 µM. 0.75% of 360,000 active; in the data active means inhibition above about 4.5%
MsrA act = activates bovine MsrA enzyme; purified bovine MsrA, absorbance read-out; activation, % at 10.6 µM; 0.3% of 360,000 active; in the data active means activation above about 7.5%
MsrA activ conf = confirmation of bovine methionine sulfoxide reductase A activators; shares compounds with MsrA act; purified bovine MsrA, absorbance read-out; activation, % at 10.6 µM; 12% of 1,000 active; AID 602270; in the data active means activation above about 4%;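 further: enzyme coupled to thioredoxin and thioredoxin reductase with NADPH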
Large screens that a line does not name were inactive (follow-up assays come after a bar, where shown). Compounds with a hit are over-represented: about 1.2% of the library has one in this group of screens.

CSc1ccc(-c2nc(O)c3cnccn23)cc1	MsrA act 10 | MsrA activ conf inactive
CN(/N=C/c1ccc2c(c1)OCO2)c1nc(N2CCOCC2)nc(N2CCOCC2)n1	none
CC1(C)CC(=O)N(CC(=O)N2CCN(Cc3ccc4c(c3)OCO4)CC2)c2ccccc2S1(=O)=O	none (no result: MsrA inh, MsrA act)
Cc1cc(NC(=O)CCSc2nc(-c3ccco3)cc(C(F)(F)F)n2)n(-c2ccccc2)n1	MsrA act 18 | MsrA activ conf inactive
CC(C)/C=N/Nc1nc2c(c(=O)n(C)c(=O)n2C)n1C	none
Cc1cccc(C)c1NC(=O)N1CCC(n2c(=O)[nH]c3ccccc32)CC1	MsrA act 7.8 | MsrA activ conf inactive
Cc1ccc(NCc2nnc3n2CCCCC3)c(C)c1	MsrA act 8.2 | MsrA activ conf inactive
COC(=O)c1ccccc1S(=O)(=O)N1CCC(c2nc3ccccc3o2)CC1	MsrA act 12 | MsrA activ conf inactive
COc1cccc(NC(=O)C2(C)CCN2C(=O)Cc2ccc(-c3ccccc3)cc2)c1 (configuration not stated)	none
O=C(NNC1=Nc2ccccc2SC1)c1ccc(F)cc1	MsrA act 7.7 | MsrA activ conf inactive
Cc1ccccc1N(C)C(=O)Cn1nnc(-c2ccccc2F)n1	none (no result: MsrA inh, MsrA act)
CCCC1CCC2(CCCN2CCOC(=O)Nc2ccccc2OC)CC1 (configuration not stated)	none (no result: MsrA inh, MsrA act)
COC(=O)N/N=C/c1ccc(-c2ccc(C)c(Cl)c2)o1	none
CCN(CC)S(=O)(=O)c1cc(NC(=O)COC(=O)CCC(=O)c2cccs2)ccc1C	MsrA act 8.4 | MsrA activ conf inactive
COC(=O)C1=C(C)NC(=O)NC1c1ccc(OC)c(OC)c1 (configuration not stated)	none
O=C(O)c1ccc(N2C(=O)/C(=C\c3ccccc3)N=C2c2ccccc2)cc1	none
CS(=O)(=O)c1ccc(N)c(SSc2cc(S(C)(=O)=O)ccc2N)c1	MsrA act 14 | MsrA activ conf 9.8
COc1ccccc1S(=O)(=O)N(C)C[C@H]1Oc2cc(Br)ccc2S(=O)(=O)N([C@@H](C)CO)C[C@H]1C	none
CN1C2=N[C@@H](c3ccc4c(c3)OCO4)CC(=O)N2/C(=C\c2ccccc2)[C@@H]1c1ccccc1	none (no result: MsrA inh, MsrA act)
CCOc1cccc(-c2nn3c(-c4cccc(C)c4)nnc3s2)c1	none (no result: MsrA inh, MsrA act)
CC1(C)Cc2cccc(Oc3ccc(S(=O)(=O)N4CCCCC4)cn3)c2O1	MsrA act 7.7 | MsrA activ conf inactive
Cc1cc(C)c(S(=O)(=O)/N=C2/C=C(Sc3ncn[nH]3)C(=O)c3ccccc32)cc1C	MsrA inh 61, MsrA act 14 | MsrA activ conf 8.0
COc1cccc2c1[C@H](/C=C/c1ccccc1)[C@@H]([C@H](O)COC(C)=O)OC2	none (no result: MsrA inh, MsrA act)
COc1cc(C=Nn2c(-c3cc(-c4ccccc4)n[nH]3)n[nH]c2=S)ccc1OC(C)=O	none (no result: MsrA inh, MsrA act)
CN(C)c1nc(NC(C)(C)C)nc(SCC(=O)Nc2ccccc2)n1	MsrA act 7.7 | MsrA activ conf inactive
CCCC[C@H]1C2CC(OC(=O)NCCCc3ccccc3)C(C2)[C@H]2CCCCN21 (some centres not stated)	none (no result: MsrA inh, MsrA act)
Cc1nnc(N/N=C/c2ccc(Br)cc2)n1N	MsrA act 34 | MsrA activ conf inactive
Cc1cc(C)c(S(=O)(=O)NC2CCN(Cc3ccccc3)CC2)c(C)c1	none
CC(C)C1C(=O)N(Cc2cn(CC3CCCCC3)nn2)CCS(=O)(=O)N1Cc1ccc(-c2ccc(F)nc2)cc1 (configuration not stated)	MsrA act 8.9 | MsrA activ conf inactive
Cc1noc(C)c1S(=O)(=O)NC1CCN(Cc2ccccc2)CC1	MsrA act 10 | MsrA activ conf inactive
CN(C)c1nc(C#N)nc(N2CCOCC2)n1	none
O=C(Nc1ccccc1)N1CCN(c2nc3ccccc3s2)CC1	none
O=C1CCc2cc(S(=O)(=O)N3CCN(c4ccccc4Cl)CC3)ccc2N1	none (no result: MsrA inh, MsrA act)
Cc1ccccc1N1CCN(S(=O)(=O)c2ccc3c(c2)n(C)c(=O)c(=O)n3C)CC1	none (no result: MsrA inh, MsrA act)
COc1cc([N+](=O)[O-])ccc1NC(=O)NCC1CCN(Cc2ccc(Cl)cc2)CC1	MsrA act 22 | MsrA activ conf inactive
O=c1oc2ccc(C#CC3(O)CCCCC3)cc2cc1-n1cc(C2(O)CCCCC2)nn1	MsrA act 8.6 | MsrA activ conf inactive
C#CCN1C=C(C(=O)OCC)C(C)N(Cc2ccccc2I)S1(=O)=O (configuration not stated)	MsrA act 12 | MsrA activ conf inactive
COc1ccc(S(=O)(=O)NCc2ccc(C(=O)O)cc2)cc1	MsrA act 7.9 | MsrA activ conf inactive
COCCNC(=S)N(C)[C@H]1C[C@H]2c3[nH]c4c(-c5ccccc5)cccc4c3CCN2C[C@H]1[C@H](C)O	none (no result: MsrA act)
O=C(CSc1nnc(Cc2ccccc2)o1)NCCN1C(=O)CSC1=O	MsrA act 19 | MsrA activ conf inactive
Clc1ccc(Cn2nc(-c3ccccc3)nc2-c2ccccc2)cc1	MsrA act 8.7 | MsrA activ conf inactive
O=C(NNC1=Nc2ccccc2SC1)c1ccc(Cl)cc1	none
COc1cccc(C(c2sc3ncnn3c2O)N2CC(C)OC(C)C2)c1 (configuration not stated)	MsrA act 8.1 | MsrA activ conf inactive
O=C(N/N=C/c1ccsc1)c1ccccn1	none
O=C(O)CSc1nnc(Cc2ccccc2)n1Cc1ccccc1	none
CCCCCc1c(C)nc(Nc2ccc(F)cc2)[nH]c1=O	MsrA act 9.8 | MsrA activ conf inactive
OC12CCCCC1C(c1ccc3c(c1)OCO3)N(Cc1ccc(F)cc1)CC2 (configuration not stated)	MsrA act 9.5 | MsrA activ conf inactive
COc1ccc(/C=N/Nc2nnc(C)n2N)cc1OC	MsrA act 9.0 | MsrA activ conf inactive
COCCN(CCOC)Cc1cc(=O)oc2cc3c(cc12)CCC3	none
Cc1nnc(N/N=C/c2ccc([N+](=O)[O-])cc2)n1N	MsrA act 21 | MsrA activ conf inactive
COC(=O)[C@]12C[C@H](CC(=O)NCCCCc3ccccc3)C(=O)N(CCC3=CCCCC3)C1=C[C@H](C1CCCC1)O[C@@H]2C	none (no result: MsrA inh, MsrA act)
CCN(CC)C(=O)CC[C@H]1CC[C@]2(CCCN(C(=O)c3cccnc3)C2)O1	none (no result: MsrA inh, MsrA act)
CC(C)NC(=O)N[C@H]1C[C@@H]2O[C@@H](CO)CC[C@@H]2O[C@@H]1CCc1ccc(-c2ccccc2F)cc1	none (no result: MsrA inh, MsrA act)
O=C(CSc1nc2ncccc2[nH]1)c1cccc([N+](=O)[O-])c1	MsrA act 8.8 | MsrA activ conf inactive
COc1ccc(-n2c(SCc3ccc([N+](=O)[O-])cc3)nnc2-c2ccco2)cc1	none (no result: MsrA inh, MsrA act)
COc1cc(OC)cc(C(C)c2ccc(-c3ccccc3)cc2)c1 (configuration not stated)	none (no result: MsrA inh, MsrA act)
COc1ccc(C2CC(Cn3cc(C#N)c(=O)n(C)c3=O)ON2C)cc1 (configuration not stated)	MsrA act 9.3 | MsrA activ conf inactive
CCC1=[N+](CC(=O)c2ccc(C)cc2)CCn2c(C)ccc21	none
NC(=O)CSc1nnc(-c2ccccn2)n1Cc1ccco1	MsrA act 9.0 | MsrA activ conf inactive
CCc1ccc(NC(=O)CSc2nnc(COc3ccc4c(c3)CCCC4)o2)cc1	MsrA act 11 | MsrA activ conf inactive
CC(C)=CC([C@]12C[C@H](CO)N[C@@H]1Nc1ccccc12)S(=O)(=O)c1ccccc1 (some centres not stated)	none (no result: MsrA inh, MsrA act)
